A short description of assay [1]: qHTS assay to test for compound auto fluorescence at 535 nm (green) in HEK293 cells (AID 720680). (In general: qHTS replaces the single test concentration by a dilution series.)
A short description of assay [2]: qHTS assay to test for compound auto fluorescence at 460 nm (blue) in HEK293 cell free culture (AID 720681). A digest of the protocol: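 Blue fluorescence (Ex 405/Em 460 nm, triamterene-equivalent) was read immediately after pin transfer of compound or DMSO into medium (DMEM, 10% FBS) without cells.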
The nature of assay [3]: qHTS assay to test for compound auto fluorescence at 535 nm (green) in HEK293 cell free culture (AID 720682). A digest of the protocol: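 DMEM + 10% FBS, cell-free; cpd or DMSO pinned in; Ex485/Em535 read; output as fluorescein-equivalent signal.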
A short description of assay [4]: qHTS assay to test for compound auto fluorescence at 590 nm (red) in HEK293 cell free culture (AID 720683). Put shortly: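 Red-channel autofluorescence of compounds in culture medium (DMEM, 10% FBS), no cells, measured at 540/590 nm. Rose Bengal sodium is the reference fluorophore for equivalence.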
Assay [5] can be described thus: qHTS assay to test for compound auto fluorescence at 590 nm (red) in HepG2 cell free culture (AID 720684). A digest of the protocol: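 No cells present: MEM + 10% FBS only. Compound pinned in, red label read (540/590 nm). Activity = fluorescence equivalent to Rose Bengal sodium.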
Assay [6] in a line: qHTS assay to test for compound auto fluorescence at 535 nm (green) in HepG2 cell free culture (AID 720686).
Assay [7] can be described thus: qHTS assay to test for compound auto fluorescence at 460 nm (blue) in HepG2 cells (AID 720687). A digest of the protocol: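 Blue-channel autofluorescence (Ex/Em 405/460 nm, triamterene-equivalent) was measured after 1 hr compound exposure at 37 C, 5% CO2. Cells were HepG2, plated overnight at 37 C in MEM plus 10% FBS.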
A short description of assay [8]: qHTS assay to test for compound auto fluorescence at 460 nm (blue) in HepG2 cell free culture (AID 720685). A digest of the protocol: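 Cell-free plates of MEM plus 10% FBS received 23 nL compound or DMSO vehicle; blue-channel (405/460 nm) intensity scored against triamterene as reference fluorophore.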
The target in assay [9] is Glucocorticoid receptor (Homo sapiens) (UniProt P04150). The experiment in a line: qHTS assay to identify small molecule agonists of the glucocorticoid receptor (GR) signaling pathway (AID 720691; active = well fitted activation curve with a large enough effect in the signal ratio in the repeat runs, not every such curve was filed as active; the % refers to the signal ratio; note: potency is the fitted concentration of half-maximal effect). Put shortly:
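Cells: GR-bla HeLa, endogenous GR with stably integrated GRE-beta-lactamase reporter. Treatment 18 h, 37 C, compounds delivered in DMSO. Detection via LiveBLAzer B/G FRET substrate, 2 h RT, fluorescence intensity.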

Assay [10] shares this target. The experiment in a line: qHTS assay to identify small molecule antagonists of the glucocorticoid receptor (GR) signaling pathway (AID 720692; active = well fitted inhibition curve with a large enough effect in the signal ratio in the repeat runs, not every such curve was filed as active; the % refers to the signal ratio; note: potency is the fitted concentration of half-maximal effect). Put shortly:
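Quantitative HTS in antagonist format: HeLa cells expressing endogenous GR and a stably integrated GRE-bla reporter, stimulated with 5 nM dexamethasone (final) alongside test compounds for 18 h.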

This is an account of results in PubChem BioAssay (Tox21).

A number with no mark means an inactive call. Results filed as inconclusive are left out. The source made the active and inactive calls. Unless noted, calls come from the whole dose curve; as a rule, active = well fitted curve in the direction sought with a large enough effect in the repeat runs; inconclusive = weak or mixed curves; inactive = flat fitted curve, though single readings scatter.
% is set by controls: 0 for no effect and ±100 for the full control effect.

Sequence of Glucocorticoid receptor (Homo sapiens) (P04150 whole entry, looked up): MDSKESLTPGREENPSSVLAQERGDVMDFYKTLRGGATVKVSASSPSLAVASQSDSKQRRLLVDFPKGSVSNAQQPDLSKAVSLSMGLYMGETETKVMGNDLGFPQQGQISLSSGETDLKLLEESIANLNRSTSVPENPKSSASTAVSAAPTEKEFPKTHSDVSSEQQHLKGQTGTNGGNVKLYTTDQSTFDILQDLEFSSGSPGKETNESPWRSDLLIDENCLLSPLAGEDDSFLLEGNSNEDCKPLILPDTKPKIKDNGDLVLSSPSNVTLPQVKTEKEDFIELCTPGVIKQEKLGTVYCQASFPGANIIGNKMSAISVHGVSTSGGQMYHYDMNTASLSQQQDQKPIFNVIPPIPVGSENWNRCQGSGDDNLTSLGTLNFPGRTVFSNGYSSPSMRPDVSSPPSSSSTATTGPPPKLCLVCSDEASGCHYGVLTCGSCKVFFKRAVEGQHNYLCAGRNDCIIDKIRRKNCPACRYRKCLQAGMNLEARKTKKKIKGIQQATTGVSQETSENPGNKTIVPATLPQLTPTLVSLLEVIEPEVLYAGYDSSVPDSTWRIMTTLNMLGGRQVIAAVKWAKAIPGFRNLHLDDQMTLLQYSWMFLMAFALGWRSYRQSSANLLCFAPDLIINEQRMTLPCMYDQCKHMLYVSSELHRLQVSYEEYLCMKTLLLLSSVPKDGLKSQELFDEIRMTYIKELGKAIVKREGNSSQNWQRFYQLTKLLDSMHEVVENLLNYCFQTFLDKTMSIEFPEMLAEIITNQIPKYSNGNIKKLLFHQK

`O=C(CCCCCCC(=O)Nc1ccccc1)NO`: the outcome in assay [1], in assay [3], in assay [4], in [5] and in assay [6] was inactive. The Potency result in assay [2] and in assay [7] was “inactive” in each case.
For `CCOC(=O)CC(=O)C(=O)OCC`, the compound was called inactive in assay [1], in assay [3], in assay [4] and in assay [5]. Further, the Potency result in assay [2], in [8], in assay [7], in assay [9] and in [10] was “inactive” in each case.
In the case of `CN1CCCN=C1/C=C/c1cccs1`, the compound was classed as inactive in assay [1], in [3], in [4], in assay [5] and in [6]. The Potency result in assay [2], in [7] and in assay [10] was “inactive” each time.
As to `ON(Cc1ccccc1)Cc1ccccc1`, the result in assay [1], in [3], in [4], in assay [5] and in assay [6] was inactive. The Potency entry in assay [2] and in assay [7] was “inactive” in each case.
As for `O=C(c1ccc(O)cc1)c1ccc(Cl)cc1`, the result in [1], in [3], in assay [4], in [5] and in [6] was inactive. For the same compound, the Potency entry in [2] and in [7] was “inactive” throughout.
In the case of `Cc1ccc(/C=N/n2c(-c3ccccc3)csc2=S)cc1`, the call in assay [1], in assay [3], in assay [4], in [5] and in assay [6] was inactive. Further, the Potency entry in assay [2], in assay [7] and in assay [9] was “inactive” in each case.
For the compound `CC(=O)[C@H]1CC[C@H]2[C@@H]3C[C@H](C)C4=CC(=O)CC[C@]4(C)[C@H]3[C@@H](O)C[C@]12C`, in assay [1], the fluorescence, % of fluorescein was 0.123% [at 18.6 µM]. For the same compound, the fluorescence, % of fluorescent control in assay [2] is -0.0076% [at 18.6 µM]; in assay [4], -0.395% [at 18.6 µM]; in assay [7], 0.0065% [at 18.6 µM]. Besides, the activity change in [3] was -0.0137% [at 18.6 µM]. Besides, the fluorescence, % of Rose Bengal in assay [5] was -0.145% [at 18.6 µM]. Also, the fluorescence, % of fluorescein control in assay [6] is 0.189% [at 18.6 µM]. The Potency in assay [9] is 0.0323 µM (active).
For `O=C1OCCN1/N=C/c1ccc([N+](=O)[O-])o1`, the result in assay [1], in assay [3], in assay [4] and in [6] was inactive. The Potency entry in assay [2], in assay [7], in assay [9] and in [10] was “inactive” in each case.
As to `CCCCCCOC(=O)C(C)C`, the compound was classed as inactive in [1], in [3], in [4] and in [6]. For the same compound, the Potency result in assay [2], in assay [8] and in assay [7] was “inactive” in each case.
`O=C(O)c1cccnc1C(=O)O`: the compound was called inactive in assay [1], in [3], in [4] and in assay [5]. Also, the Potency entry in [2] and in [7] was “inactive” each time.
On to `CC(C)CCCCCOC(=O)CCCCC(=O)OCCCCCC(C)C`, for which the call in assay [1], in assay [3], in assay [4] and in assay [6] was inactive. In addition, the Potency result in [2], in [8], in [7], in assay [9] and in assay [10] was “inactive” throughout.
With `CC1(C)C2=CCCC(C)(C)[C@]23CC[C@H]1C3`, the result in assay [1], in [3], in assay [4] and in assay [6] was inactive. Also, the Potency entry in assay [2], in assay [8], in assay [7], in assay [9] and in [10] was “inactive” in each case.
For `CC(C)(O)c1ccccc1CC[C@@H](SCC1(CC(=O)O)CC1)c1cccc(/C=C/c2ccc3ccc(Cl)cc3n2)c1`, the result in assay [1], in [3], in [4] and in assay [6] was inactive. Also, the Potency result in [2], in assay [8] and in assay [7] was “inactive” in each case.
In the case of `O=C(O)Cc1ccc(-c2ccccc2)cc1`, in assay [1], the fluorescence, % of fluorescein was -0.0578% [at 18.6 µM]. Further, the fluorescence, % of fluorescent control is 0% [at 18.6 µM] in assay [2], 0.0962% [at 18.6 µM] in [4] and -0.1% [at 18.6 µM] in [7]. In addition, the activity change in assay [3] is -0.0541% [at 18.6 µM]. For the same compound, in assay [6], the fluorescence, % of fluorescein control was -0.0983% [at 18.6 µM]. The Potency result in assay [9] and in [10] was “inactive” throughout.
Regarding `CNC(=S)NC`, the outcome in [1], in assay [3], in [4] and in assay [6] was inactive. In addition, the Potency entry in assay [2], in assay [8], in assay [7] and in assay [9] was “inactive” each time.
For `CCOC(=O)c1ccccc1OC`, the outcome in [1], in assay [3], in [4] and in assay [6] was inactive. Moreover, the Potency result in assay [2], in [8] and in assay [7] was “inactive” each time.
On to `C[C@@H]1C[C@H]2[C@@H]3CCC4=CC(=O)C=C[C@]4(C)[C@@]3(F)[C@@H](O)C[C@]2(C)[C@@]1(O)C(=O)CO`, for which the outcome in [1], in [3], in assay [4] and in assay [6] was inactive. In addition, the Potency entry in assay [2], in assay [8] and in [7] was “inactive” throughout.
In the case of `CN(C(=O)C(Cl)Cl)c1ccc(OC(=O)c2ccco2)cc1`, the compound was classed as inactive in [1], in [3], in assay [4] and in assay [6]. For the same compound, the Potency entry in [2], in assay [8], in assay [7], in assay [9] and in assay [10] was “inactive” in each case.
In the case of `CCCCCCCCCOC(C)=O`, the compound was called inactive in assay [1], in assay [3], in assay [4] and in [6]. Moreover, the Potency entry in assay [2], in assay [8], in [7], in assay [9] and in [10] was “inactive” each time.
For the compound `Nc1nc(Cl)nc2c1ncn2[C@@H]1O[C@H](CO)[C@@H](O)[C@@H]1F`, the result in assay [1], in assay [3], in assay [4] and in assay [6] was inactive. For the same compound, the Potency result in assay [2], in assay [8] and in assay [7] was “inactive” throughout.
In the case of `O=C(CCC1CCN(Cc2ccccc2)CC1)c1ccc2c(c1)NCCCC2`, the result in assay [1], in assay [3], in assay [4] and in assay [6] was inactive. Also, the Potency result in assay [2], in assay [8] and in assay [7] was “inactive” throughout.
For the compound `COCCOC(=O)C1=C(C)NC(C)=C(C(=O)OC/C=C/c2ccccc2)C1c1cccc([N+](=O)[O-])c1` (stereo not given), the compound was called inactive in assay [1], in assay [3], in assay [4] and in [6]. Moreover, the Potency entry in assay [2], in [7] and in assay [9] was “inactive” each time. Also, in assay [10], the Potency is 10.7 µM (active).
For the compound `C[Si](NC1CCCCC1)(NC1CCCCC1)NC1CCCCC1`, the call in [1], in assay [3], in assay [4], in assay [5] and in [6] was inactive. Besides, the Potency entry in assay [2], in assay [7] and in assay [10] was “inactive” throughout.
Regarding `CC(C)(C)C(=O)O`, the result in [1], in [3] and in assay [4] was inactive. Also, the Potency result in [2], in assay [8], in [7] and in assay [9] was “inactive” throughout.
